Test results from the supplement of paper PMC6555819.

system: VDR:RXRa (NR concentration 270 nM, RXRa partner concentration 90 nM); experiment: PBM binding z-score (relative to random genomic background probes); higher = stronger binding; sequences stand for … in GC…GCGATTGACAGCGTAGAATGAAGG
Experimental: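 Protein-binding microarray (Agilent 4x180K custom design, double-stranded 60-nt probes: 5' GC cap, 34-nt variable region, 24-nt constant primer region; full probe sequence given). Purified or IVT nuclear receptor:RXRα heterodimers (3:1 NR:RXRα, mostly 270:90 nM) or homodimers were incubated for 1 h in PBS with 2% milk and no ligand, then detected with Alexa488 antibodies. Fluorescence from o1-orientation probes (~5 replicates averaged) was converted to z-scores against 500 random hg19 background probes. Variable regions are seed direct-repeat (DR0–DR5) sites, all their single-nucleotide variants and half-site ablations.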

Sequence	PBM binding z-score
GGAACGAGGGCAATGTTGATAGCATCTGTCGACG	0.402
TTACCAAGGTGATCTGAGGTCGTTGATCCAACTC	4.13
ACTTTTAGTTGAGACGAGGGCAACCGATAGGTTG	0.832
AGTCAAAGCTCATCTAGGTAACGTAAGATATGCT	-0.215
CCTGCTAGGTCATGGTCAGCAAATCTACAGTATG	1.48
TTACCAAGGTGAAACGTCGTTGATGCACGCCTTG	-0.243
TATACAGGGACAAAGGCCAGAGTACGAATGTCGA	0.123
TGTCAAAGTTCAAAGTTAACGTAAGTATCCACAC	4.57
CTGACTGGGGCAGAAAGGTTACCATACCATCCGG	1.36
CGAACTAGGTCAGAACAGGACAGTGAAGGATGAT	0.634
TCTAGCAGGCCAGAGGGTCACACAAGAGGTACGG	2.26
CAAACTAGGTCAAAGGTCAAAGTGGAGCCAACCA	6.72
AGTCAAAGTTCACTCGGTAACGTAAGATTCAGCT	4.31
GCGTATAGGTAATACAAGGTGAAAGTCCGATTGT	0.306
ATATGTAGGTTAAGGGTCATTAAGGTTGGTTCGC	6.19
GGTACAGGGTCAAGGCCAGAGTACGCGTATTGAT	4.52
CAGACAGGGTCAGCTAGGCCAGAGTAGGGACGGC	3.81
TCGTGTAGATCAATAGAGGTTAAGAAAGTGCGCT	1.83
TTACCAAGGTGAAGGTCGCTGATCCCTCTGTAGA	0.493
GCTATTAGTTGAAAGGGAAACCGAATGATTCTCG	0.00748

Sequence	PBM binding z-score
GCGTCTGGGGCAAAGCAGGTTACCATAAGGTTGG	0.117
AATACCGGGTCATCGTAGGCCAGAGTACGCACAG	4.42
TCTCGGAGGAGACGAAAGGTCAGAGCTCGACATC	1.87
CCTACTGGCCCAAAGGTCATTGATTCCAATGCTC	4.28
ATCTCTAGATAACAAGTTCAGTGAAAGAGAGGAC	1.45
CGATCTAGGTCAAGGACAGTGAATCTCCGCACGC	0.643
GCTCGGAGGACACGGTCAGAGCTTTGTCCGTAGA	-0.792
TCTAGGAGGACACGAAAGGTCAGAGCTCGACATC	3.42
CTCGAAAGGTCGGTTGAGGTGAGTATTCGGATAA	2.16
CATACAGGGTCAGCTAGGCCAGACTAGGGACGGC	3.86
TCTTGTAGATCCAGCAGGTTAAGAAAGCCTGAGT	0.306
CCTAGCAGGCCACTCTGGGTCACTCAAGGCTTGA	0.79
TCATATCGGTAAATGCTAGGTGAAAGTCCGATCT	0.566
TATACAGGGTCAAAGGCCAGAGTACGAATGTCGA	4.8
AGAACGAGGGCACGCTGAGTTGTTAGCAGAGTAG	1.6
AGAATGAGGTTAAGATCAGGTAAACAGAATACAT	1.49
GGACCAAGGTGAATAGGTCGTTGATGAGTAGGCG	0.886
TCGAGTTGGTCAAAGGTCACACACTCGAAATGCG	5.56
TCGAGTAGGTTACCAATGGGGCACTCAGCTTTCT	0.142
AGTCAAAGTTCATCTAGGTAACGTACGATATGCT	5.15
